Source: PubChem
This is one part of a sample in which hits are shown more often than they occur.
HT1080 IDH1KD tx – HT-1080 IDH1 knockdown cell toxicity (counter line); HT-1080 IDH1 knockdown viability, ATP luminescence, 48 h; hit rate 2% among 360,000; Potency, µM (highest dose often 46.1 µM), hits mostly cytotoxic; AID 686971
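In this qHTS, HT-1080 cells depleted of IDH1 are exposed for 48 h at 37 °C to compound titrations. Toxicity is scored from CellTiter-Glo luminescence, with DMSO as full viability and medium alone as none.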
IL-1B inflam inh – inflammasome signaling inhibition, IL-1 beta readout. activity change, % at 57.5 µM. THP-1 LPS/ATP IL-1B secretion, AlphaLISA, 16 h; hits give low values. hit rate 4.7% among 360,000; in the data active = activity change below about -50%; inconclusive = mostly about -30% to -49%
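THP-1 cells pretreated 1 hr with compounds (up to 57.5 uM final), then stimulated with LPS (250 ng/mL final) plus ATP (1.25 mM final); secreted IL-1B measured by AlphaLISA after 16 hr, decreased signal indicating inhibition.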
HT1080NT lethal – kills 2HG-producing HT-1080-NT fibrosarcoma cells; HT-1080-NT fibrosarcoma viability, CellTiter-Glo ATP luminescence, 48 h; Potency, µM (series often up to 46.1 µM), usual class: cytotoxic; hit rate 1.6% among 360,000;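 note: NT is the 2HG producing partner of a matched IDH1 knockdown line; nearly all actives have a fitted effect of over 55% in size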
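Viability by CellTiter-Glo luminescence after 48 h compound exposure at 37C of HT-1080-NT cells (750/well, RPMI, 5% FBS). % activity scaled between DMSO wells and medium-only wells, then curve-fitted and categorized by curve class.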
12-LOX inh – blocks human arachidonate 12S-lipoxygenase | P18054 | purified 12hLO, xylenol orange hydroperoxide absorbance | Potency, µM (highest dose often 108 µM), hits mostly inhibitors | hit rate 1.1% among 580,000 | AID 1671190
Target sequence (P18054 whole entry, looked up): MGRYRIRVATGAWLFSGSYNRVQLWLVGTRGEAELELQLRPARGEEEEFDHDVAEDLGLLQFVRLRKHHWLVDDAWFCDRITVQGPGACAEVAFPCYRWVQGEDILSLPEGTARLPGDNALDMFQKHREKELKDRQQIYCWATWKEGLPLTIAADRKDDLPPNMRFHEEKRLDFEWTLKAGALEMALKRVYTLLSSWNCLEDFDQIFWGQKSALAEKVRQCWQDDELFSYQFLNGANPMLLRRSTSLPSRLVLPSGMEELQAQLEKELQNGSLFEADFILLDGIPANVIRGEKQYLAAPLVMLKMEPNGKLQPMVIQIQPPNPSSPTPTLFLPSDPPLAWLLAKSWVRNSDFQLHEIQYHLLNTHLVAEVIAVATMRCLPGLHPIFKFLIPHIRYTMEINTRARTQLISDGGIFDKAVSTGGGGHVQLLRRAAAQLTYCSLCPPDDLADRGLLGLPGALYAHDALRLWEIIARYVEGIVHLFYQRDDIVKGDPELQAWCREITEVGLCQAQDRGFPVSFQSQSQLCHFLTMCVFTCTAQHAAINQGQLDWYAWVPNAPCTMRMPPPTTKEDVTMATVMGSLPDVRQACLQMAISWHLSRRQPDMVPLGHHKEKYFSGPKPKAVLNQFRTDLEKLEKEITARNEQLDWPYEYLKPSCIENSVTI
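Purified human 12hLO at 150 nM in 25 mM Hepes, 0.01% Triton X-100, pH 7.0, preincubated 15 min at room temperature with compound. Reaction started with 40 uM arachidonic acid, 30 min at room temperature. Hydroperoxide measured by Fe-xylenol orange, 573/405 nm absorbance ratio.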
TDP1 cell noCPT – qHTS for Inhibitors of human tyrosyl-DNA phosphodiesterase 1 (TDP1): qHTS in cells in absence of CPT; DT40 Tdp1-/- hTDP1 cells, no CPT, ATP luminescence, 48 h; Potency, µM (titrated, usually from 46.2 µM), most hits filed as inhibitors; hit rate 15% among 420,000; AID 686978, 2013; note: nearly all actives have a fitted effect of over 55% in size
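Readout: luminescence from CellTiter-Glo after 30 min in the dark at RT. Cells: DT40 Tdp1-/- with stable hTDP1, 400/well. Exposure: compounds alone, ≥48 hr, 37 °C.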
TDP1 cell CPT – DT40-hTDP1 cell growth loss with CPT | chicken DT40 Tdp1-/-;hTDP1 cells + 20 nM CPT, ATP luminescence, 48 h | Potency, µM (highest dose often 46.2 µM), actives largely listed as inhibitors | hit rate 12% among 420,000 | AID 686979; note: nearly all actives have a fitted effect of over 55% in size
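Cell growth measured by CellTiter-Glo luminescence after a minimum 48 h, 37 C compound exposure with 20 nM CPT in Tdp1-knockout DT40 cells stably expressing hTDP1, seeded 400/well; qHTS titration format.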
Numbers stand for hits; n = inactive; u = inconclusive; x = no result shown; [ ] = remark or other dose. Unless noted, calls come from the whole dose curve; as a rule, active = well fitted curve in the direction sought with a large enough effect; inconclusive = small, poorly fitted or top-dose-only effect, or another doubt; inactive = no such curve, though single readings can be large; an effect the other way counts as inactive or inconclusive.

SMILES	HT1080 IDH1KD tx	IL-1B inflam inh	HT1080NT lethal	12-LOX inh	TDP1 cell noCPT	TDP1 cell CPT
O=C(c1sccc1Cl)N1CCn2nc(C(O)c3ccccc3)cc2C1 (configuration not stated)	x	x	x	n	x	x
CCCc1cnc2c(c1SCC(=O)Nc1c(C)cc(C)cc1C)c(=O)n(C)c(=O)n2C	x	x	x	u	n	n
Cc1noc(C)c1-c1ccc(C(=O)Nc2ccc(C(C)C)cc2)c2occc12	u	n	u	n	10.3µM	11.6µM
Cn1c(SCc2cccc(F)c2)nc2c([nH]c3ccccc32)c1=O	x	x	x	n	u	7.3µM
Cc1cccc(NC(=O)CSc2ccc(-c3ccccn3)nn2)c1	x	x	x	n	u	u
COc1cccc(C2=CC(c3ccccc3F)n3ncc(C(=O)Nc4ccc(F)cc4)c3N2)c1 (configuration not stated)	x	x	x	n	18.4µM	u
COc1ccccc1CNC(=O)Nc1cccs1	n	n	n	u	u	u
CCNC(=O)N[C@@H]1C=C[C@@H](c2c(C)nn(CCC#N)c2C)C1	x	x	x	n	x	x
Cc1ccc(-c2noc(-c3ccccc3C(=O)N3CCCC3)n2)cc1	n	n	n	n	23µM	16µM
COCCn1c(SCc2cccnc2)nnc1-c1c[nH]c2ccccc12	n	n	n	n	n	n
O=C(CNc1cc([N+](=O)[O-])ccc1NCCO)Nc1cccc(S(=O)(=O)N2CCCCC2)c1	n	n	n	n	u	u
O=C(NC(=S)Nn1cnnc1)c1ccc(F)cc1Cl	n	n	n	16µM	n	n
CC(=O)Oc1ccc(C(=O)Nc2ccccc2C(=O)Nc2cccc(C(=O)O)c2)cc1	n	n	n	n	n	n
CCOCCn1c(=O)n(Cc2noc(C(C)(C)C)n2)c2cc(C(=O)O)cnc21	x	x	x	n	x	x
CCN(CC)S(=O)(=O)c1ccc(NC(=O)CSc2nnc3c(n2)[nH]c2ccccc23)cc1	22.4µM	x	12.6µM	x	6.31µM	7.08µM
CCOC(=O)c1c(NC(=O)CN2CCN(S(=O)(=O)c3cc(Cl)ccc3Cl)CC2)sc(C(=O)N(C)C)c1C	u	n	n	n	u	16µM
CC(=O)Oc1ccc(C(=O)Nc2ccc(C3(C#N)CCCC3)cc2)cc1	u	-59	n	n	16µM	16µM
N#CCSC1=Nc2ccccc2C2=NC(CCC(=O)N3CCN(c4ccccc4)CC3)C(=O)N12 (configuration not stated)	n	n	n	n	n	n
CC(C)c1ccc(S(=O)(=O)N2CCN(C(C)C(=O)Nc3ccccc3-c3ccccc3)CC2)cc1 (configuration not stated)	n	n	n	n	u	18µM
O=C(Nc1ccccc1N1CCN(C(=O)c2ccccc2)CC1)c1ccccc1Cl	n	n	n	n	u	u
CC(C)C(NC(=O)NCc1ccn[nH]1)c1ccc2c(c1)OCCCO2 (configuration not stated)	x	x	x	n	x	x
COc1cccc(C(=O)N(Cc2sccc2C)C2CCS(=O)(=O)C2)c1 (configuration not stated)	x	x	x	n	n	n
Cn1cccc1CN1CC[C@@H]2CN(S(C)(=O)=O)[C@@H]2C1	x	x	x	n	x	x
COc1cccc(CNc2cccc3cccnc23)c1O	u	n	n	u	u	u
Cc1cccc(C(=O)N2CC[C@@H](NC(=O)c3cnccn3)[C@H](O)C2)n1	x	x	x	n	x	x
SMILES	HT1080 IDH1KD tx	IL-1B inflam inh	HT1080NT lethal	12-LOX inh	TDP1 cell noCPT	TDP1 cell CPT
COCC1CN(C(C)=O)CC12CCN(C(=O)c1cc(Cl)ccc1OC)CC2 (configuration not stated)	x	x	x	n	x	x
Oc1ccc(-c2cn3ccccc3n2)cc1O	n	n	n	n	13µM	26µM
O=C1NC[C@H](CCCCN2C[C@H](Cc3ccccc3)N(CCC3CCCCC3)C(=O)C2=O)N(CCc2ccccc2)C1=O	n	-72	n	n	u	u
COc1ccc(C(=O)N2CCCOCCNC(=O)[C@@H]3CCCC[C@@H]32)cn1	x	x	x	n	x	x
Cc1cccc(C(=O)Oc2ccccc2/C=N/Nc2ccc([N+](=O)[O-])cc2)c1	n	n	n	u	16µM	29µM
COc1ccc(COc2ccc3c(C)cc(=O)oc3c2)cc1	n	n	n	n	u	u
CCCc1ccc(S(=O)(=O)NCCc2ccncc2)cc1	n	n	n	n	u	13µM
CN(Cc1ccc2c(c1)OCO2)Cc1nc(N)nc(Nc2ccc(Cl)cc2)n1	x	x	x	n	x	x
COc1ccc(S(=O)(=O)Nc2cccc(-c3ccc4nncn4n3)c2)cc1F	2.3µM	n	4.6µM	n	2.3µM	2.3µM
O=C(C1CCN(S(=O)(=O)c2cc(Cl)ccc2Cl)CC1)N1CCOCC1	n	-57.1	n	u	n	n
Cc1cc(C)c(C#N)c(SCc2cc(=O)oc3ccc(O)cc23)n1	x	x	x	n	x	x
CSc1ccc(C=Nc2ccc(Br)c(Cl)c2)cc1	x	x	x	n	x	x
CCC(=O)Nc1nonc1-c1nc2ccccc2n1CCC(C)C	u	n	n	n	9.2µM	u
CC1(C)CC2CC(C)(CN2S(=O)(=O)c2ccc(C(=O)Nc3ccc(S(=O)(=O)N4CCOCC4)cc3)cc2)C1 (configuration not stated)	u	n	u	n	5.17µM	3.66µM
CC(C(=O)Nc1ccccc1OC(F)F)N(C)CC(=O)Nc1ccc(F)cc1 (configuration not stated)	x	x	x	n	x	x
O=C1CN(C(=O)COC(=O)c2ccc(N3CCCCCC3)c([N+](=O)[O-])c2)c2ccccc2N1	n	n	n	n	n	n
CCN1C(=O)c2ccccc2S(=O)c2ccc(C(=O)NCc3ccc(OC)cc3)cc21 (configuration not stated)	n	n	n	n	u	u
CCCNC(=O)C1(C)CCCN(C(=O)C2(c3ccc(Cl)cc3)CCCC2)C1 (configuration not stated)	n	n	n	n	21µM	u
COCC[C@]1(O)CCN(C(=O)c2ccccc2Cl)C[C@H]1C	x	x	x	n	x	x
N#Cc1ccc(CSc2nnc(-c3ccccn3)n2-c2ccccc2)cc1	n	n	n	n	u	u
COc1ccccc1NC(=O)CSc1ccc(-c2ccc(-n3ccnc3)cc2)nn1	n	n	n	n	13µM	21µM
CC(C)Cc1nn2c(=O)cc(COC(=O)c3ccccc3NC(=O)c3ccccc3)nc2s1	x	x	x	n	n	n
S=C(NCCCc1cnc[nH]1)NCCCN(Cc1ccc(Cl)cc1)c1ccc(Br)cc1	x	x	x	x	n	13µM
CC(=O)Nc1ccc(S(=O)(=O)N2CCN(Cc3cccc([N+](=O)[O-])c3)CC2)cc1	n	n	n	u	23µM	u
Cn1cc(/C=N/n2cnc3sc4c(c3c2=O)CCCC4)c2ccccc21	n	n	n	n	10µM	13µM
CCc1cc(/C(Cc2ccccn2)=N\O)c(O)cc1O	13µM	n	u	n	n	u
N#CC1=C(N)Oc2cc3c(cc2C1c1ccc(Cl)cc1)OCO3 (configuration not stated)	u	n	n	u	u	u
CC(=O)Nc1sc2c(c1C(c1cccc(Cl)c1)N1CCN(CCO)CC1)CCCC2 (configuration not stated)	n	n	n	n	25.9µM	16.4µM
CCOc1ccc(CCNC(=O)c2cccc(-n3c(C)nc4cccnc43)c2C)cc1	x	x	x	n	14.6µM	20.6µM
